From PubChem BioAssay (EPA / NIEHS) come the findings set out here.

SMILES strings stand for the structures. Results filed as inconclusive are left out. Calls of active or inactive are those of the source. The calls were made as follows, unless noted: active = hit-call score of the fitted dose curve at least 0.9, where 1 is the maximum; inactive = score below 0.9.

In general, AC50 refers to the midpoint of the concentration-response curve, whichever way the signal moves.

Assay [1] can be described thus: CCTE_Harrill_HTTr_Apoptosis_MCF7: CCTE's 6-hour Apoptosis Assessment for the High-Throughput Transcriptomics (HTTr) Platform, in MCF-7 cells cultured in DMEM + 10% fetal bovine serum, Harrill Lab (AID 2284011). Summed up: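 High-content imaging of CellEvent Caspase 3/7 Green signal follows a six-hour exposure, with eight concentrations per chemical. MCF-7 cells grown in DMEM plus 10% fetal bovine serum; activity fitted in both directions against DMSO.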

Assay [2] is described as follows: CCTE_Harrill_HTTr_CellCount_MCF7: CCTE's Cell Proliferation Assessment for the High-Throughput Transcriptomics (HTTr) Platform, Harrill Lab (AID 2284012; active = hit-call score of the fitted dose curve at least 0.9, where 1 is the maximum;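 also: cells exposed to compound for six hours; intended direction is loss of nuclei count meaning fewer cells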). Put shortly:
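Cell count from high-content imaging of Hoechst-labeled nuclei serves as viability/growth readout. Chemicals were applied to MCF-7 cells in eight concentrations for six hours, with fitting in both directions relative to DMSO.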

Assay [3] deals with Nucleoli Translocation, AR (gene 367) (UniProt P10275). As to the kind of experiment: UPITT_HCI_U2OS_AR_TIF2_Nucleoli_Agonist: University of Pittsburgh U2OS Androgen Receptor-Transcriptional Intermediary Factor 2 (AR-TIF2) Agonism High Content Imaging Assay for Nucleoli Translocation (AID 2283998; active = hit-call score of the fitted dose curve at least 0.9, where 1 is the maximum). Summed up:
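Nucleolar translocation of AR-RFP, with TIF2-GFP coexpressed in human osteosarcoma U2OS, imaged by high-content fluorescence. Compounds tested singly at 20 uM final, confirmed in triplicate, then titrated 0.195–50 uM final; gain-of-signal relative to DMSO.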

For assay [4], the target named is Ratio of Nucleoli Translocation and Cytoplasm, AR (gene 367) (UniProt P10275). As to the kind of experiment: UPITT_HCI_U2OS_AR_TIF2_Nucleoli_Cytoplasm_Ratio_Antagonist: University of Pittsburgh U2OS Androgen Receptor-Transcriptional Intermediary Factor 2 (AR-TIF2) Antagonism High Content Imaging Assay for Ratio of Nucleoli Translocation and Cytoplasm (AID 2283999; active = hit-call score of the fitted dose curve at least 0.9, where 1 is the maximum;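 also: antagonists lower the DHT-driven ratio of nucleolar to cytoplasmic red signal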). Put shortly: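 High-content imaging of red fluorescence ratio, nucleoli versus cytoplasm, in U2OS expressing AR-RFP and TIF2-GFP, fitted relative to DHT. Compounds tested once at 20 uM final, then 0.195 to 50 uM final in serial dilution.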

Assay [5] shares this target. As to the kind of experiment: UPITT_HCI_U2OS_AR_TIF2_Nucleoli_Cytoplasm_Ratio_Agonist: University of Pittsburgh U2OS Androgen Receptor-Transcriptional Intermediary Factor 2 (AR-TIF2) Agonism High Content Imaging Assay for Ratio of Nucleoli Translocation and Cytoplasm (AID 2284000; active = hit-call score of the fitted dose curve at least 0.9, where 1 is the maximum;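 also: hits raise the red nucleolar to cytoplasm ratio above vehicle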). Summed up: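 Compounds tested at 20 uM final in primary screen (0.2% DMSO) and 0.195-50 uM final in dose-response (0.5% DMSO). Imaging of human U2OS cells bearing RFP-AR and GFP-TIF2; endpoint is nucleoli/cytoplasm red signal ratio, positive direction relative to DMSO.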

The nature of assay [6]: UKN5_HCS_SBAD2_cell_viability: Viability Assessment in the University of Konstanz (UKN) Leist Lab Neurite Outgrowth Assay in human iPSC-derived immature Dorsal Root Ganglia Neurons (UKN5) (AID 2284056). Put shortly:
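iPSC-derived immature peripheral neurons (SBAD2) seeded on Matrigel with CHIR99021, SU5402 and DAPT, dosed 1 h later for 24 h. Viability from Hoechst H-33342 and calcein-AM live staining, high-content imaging; bidirectional fit versus DMSO.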

Assay [7] is described as follows: UKN5_HCS_SBAD2_neurite_outgrowth: University of Konstanz (UKN) Leist Lab Neurite Outgrowth Assay in human iPSC-derived immature Dorsal Root Ganglia Neurons (UKN5) (AID 2284070). The note with it: actives raise or lower the signal. Summed up: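 Neurite area from calcein-AM high-content images after 24 h exposure (staining included), with H-33342 for viability, fitted both directions against DMSO. Cells: thawed immature SBAD2 peripheral neurons, 100.000 cells/cm2, with CHIR99021, SU5402, DAPT; dosing 1 h after seeding.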

Assay [8] in a line: UKN4_HCS_LUHMES_neurite_outgrowth: University of Konstanz (UKN) Leist Lab Neurite Outgrowth Assay in human LUHMES cells (UKN4) (AID 2284206). The note with it: actives raise or lower the signal. Summed up: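 After 24 h compound treatment beginning shortly after replating of 2-day-differentiated LUHMES cells, calcein-AM and H-33342 live staining allowed high-content imaging of neurite area and viability. Fitted bidirectionally against DMSO.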

The nature of assay [9]: UKN4_HCS_LUHMES_cell_viability: Viability Assessment in the University of Konstanz (UKN) Leist Lab Neurite Outgrowth Assay in human LUHMES cells (UKN4) (AID 2284232). Put shortly: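 Viability was read by high-content imaging of calcein-AM/H-33342-stained cells after 24 h toxicant exposure, staining included. Cells: human LUHMES on day 2 of dopaminergic differentiation, dosed shortly after attachment; DMSO baseline, bidirectional curve fitting.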

The nature of assay [10]: UKN2_HCS_IMR90_cell_viability: Viability Assessment in the University of Konstanz (UKN) Leist Lab Neural Crest Cell Migration Assay in human induced IMR90 Pluripotent Stem Cells (UKN2) (AID 2284233).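 Also: cells exposed to compound for 24 h after a 24 h migration phase.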 Summed up: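 After calcein-AM/Hoechst staining, viability is quantified by high-content fluorescence imaging, relative to DMSO, in iPSC (IMR90)-derived neural crest cells. Exposure lasts 24 h, starting after a 24 h migration period on PLO/laminin/fibronectin coating.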

Assay [11] is described as follows: CCTE_Mundy_HCI_hNP1_Pro_ResponderAvgInten: CCTE's Proliferation Assay in human neuroprogenitor cells, Mundy Lab (AID 2284224; active = hit-call score of the fitted dose curve at least 0.9, where 1 is the maximum;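 also: human neural progenitor cells hNP1 derived from WA09 embryonic stem cells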). Put shortly:
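Proliferation was scored as BrdU labelling intensity in human neural progenitors derived from WA09 embryonic cells, measured 26.25 hours after chemical dosing. Activity was fitted relative to DMSO.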

The nature of assay [12]: Tanguay_ZF_120hpf_MUSC: Oregon State University Tanguay Lab 120 Hour Post-fertilization zebrafish Assay for Muscle Malformation (AID 2284401). Put shortly: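 Scored as a binary brightfield endpoint at 120 hpf, fitted versus DMSO. Single dechorionated wild-type (Tropical 5D) zebrafish embryos per well, statically exposed at 28C from 6 hpf onward with final DMSO 0.64%.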

Ratio of Nucleoli Translocation and Cytoplasm, AR (gene 367), sequence (P10275 whole entry, looked up): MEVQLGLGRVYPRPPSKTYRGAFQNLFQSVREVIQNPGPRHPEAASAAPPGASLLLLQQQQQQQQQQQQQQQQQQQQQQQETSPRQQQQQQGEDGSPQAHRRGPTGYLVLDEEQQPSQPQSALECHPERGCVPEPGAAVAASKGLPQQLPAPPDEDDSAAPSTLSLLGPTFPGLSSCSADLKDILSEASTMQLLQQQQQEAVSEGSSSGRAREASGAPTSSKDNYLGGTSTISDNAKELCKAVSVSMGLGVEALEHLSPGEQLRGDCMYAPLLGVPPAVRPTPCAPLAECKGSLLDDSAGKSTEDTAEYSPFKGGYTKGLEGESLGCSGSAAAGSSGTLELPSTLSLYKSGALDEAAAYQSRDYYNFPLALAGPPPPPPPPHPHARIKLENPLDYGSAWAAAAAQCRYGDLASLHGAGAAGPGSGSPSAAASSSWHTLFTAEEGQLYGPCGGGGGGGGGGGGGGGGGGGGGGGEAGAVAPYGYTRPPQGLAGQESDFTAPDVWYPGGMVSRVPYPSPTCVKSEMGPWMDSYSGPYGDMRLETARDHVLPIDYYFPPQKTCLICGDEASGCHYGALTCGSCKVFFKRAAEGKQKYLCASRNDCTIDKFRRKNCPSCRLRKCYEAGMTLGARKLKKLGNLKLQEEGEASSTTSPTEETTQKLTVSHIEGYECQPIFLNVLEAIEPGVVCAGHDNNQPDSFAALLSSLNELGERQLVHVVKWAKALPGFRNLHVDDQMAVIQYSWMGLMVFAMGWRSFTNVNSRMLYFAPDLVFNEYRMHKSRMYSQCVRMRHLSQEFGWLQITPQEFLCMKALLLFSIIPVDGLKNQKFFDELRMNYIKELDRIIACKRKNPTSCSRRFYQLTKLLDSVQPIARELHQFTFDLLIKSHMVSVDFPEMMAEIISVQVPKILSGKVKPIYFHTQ
Nucleoli Translocation, AR (gene 367), sequence (P10275 whole entry, looked up): as above

On to `O=C(O)CCCOC(=O)c1ccccc1C(=O)O`, for which, in [1], the outcome was inactive.

Regarding `O=C1CCO1`, the outcome in assay [1] and in assay [2] was inactive.

In the case of `COP(=S)(OC)SCC(=O)N(C)C=O`, the result in assay [3], in [4], in assay [5] and in assay [1] was inactive.

For `ClC=C(Cl)CCl`, the outcome in assay [1] and in assay [2] was inactive.

Consider `COP(=S)(Oc1cc(Cl)c(Br)cc1Cl)c1ccccc1` (centres undefined), for which the outcome in [1] and in [2] was inactive.

For the compound `[CH3][Sn]([CH3])([CH3])[Cl]`, the AC50 is 18.8 µM (active) in [6]; 3.1 µM (active) in [7]; 2.5 µM (active) in assay [8]; 4.02 µM (active) in [9]; 4.51 µM (active) in assay [10].

For `C[C@@]1(CO)[C@H](O)CC[C@@]2(C)[C@H]1CC[C@H]1C[C@@H]3C[C@@]12CC[C@]3(O)CO`, in assay [11], the result was inactive.

For the compound `OCC(F)(F)C(F)(F)C(F)(F)F`, the outcome in [12] was inactive.

`O=C(O)C(F)(F)C(F)(F)C(F)(F)C(F)(F)C(F)(F)C(F)(F)C(F)(F)C(F)(F)C(F)(F)C(F)(F)C(F)(F)C(F)(F)C(F)(F)F`: the result in assay [12] was inactive.
